The source of these data is PubChem BioAssay AID1347416 (National Center for Advancing Translational Sciences (NCATS), 2020).

Among all 4,100 compounds or so, about 1,600 (39%) were called active. Roughly 25% stayed inconclusive and do not appear here. The call rests on the fitted dose curve; in most records, active means well fitted inhibition curve with a large enough effect; inconclusive means small, poorly fitted or top-dose-only effect; inactive means no such curve, though single readings can be large or run the other way. The list shows a part of the results.
On the % scale 0 is the no-effect control and ±100 the full control effect; potency means the concentration at half of the fitted maximal effect.

This test can be described thus: qHTS Validation assay for Inhibitors of Plasmodium falciparum Dd2 growth in vitro. Further: nearly all actives have a fitted effect of over 70% in size. Conditions: P. falciparum Dd2 in RBCs, SYBR Green growth, 72 h; series mostly up to 28.7 µM; activity change, negative = inhibition: at the top concentration. An excerpt:
Malaria, a parasitic disease spread to humans through the bite of a Plasmodium infected Anopheles mosquito, continues to be a global health burden affecting millions of people, with an estimated 228 million cases and 405,000 deaths in 2018. Concerns about safety and limitations of current antimalarial treatments strongly emphasize the need to develop new therapeutic options. The scarce number of chemotypes and validated drug targets with efficacy against the liver stage, have hindered development of new antimalarials. To address this, a chemoprophylactic drug discovery effort was conducted through a combined phenotypic high-throughput asexual blood stage and liver stage screen, providing a robust foundation to identify liver-stage active lead chemotypes. Compounds were initially screened against Plasmodium falciparum Dd2 strain parasites using a in vitro SYBRGreen-1 based 72 hr proliferation assay to identify novel chemotypes to advance to liver stage assays. NIH/NCATS Early Translation Branch Assay Submitter (PI): Anton Simeonov Ph.D.
[…] Assay Protocol: PROTOCOL TABLE (as described by Inglese et al., 2007) SEQUENCE No. (e.g., 1, 2, 3, etc.); PARAMETER (e.g., Cells, Incubation, Reagent, etc.); VALUE; DESCRIPTION SEQUENCE, Parameter, Description 1; Reagent; 3 uL complete malaria growth medium, 1536 TC treated Black clear bottom plate 2; Controls; 23 nL positive control artesunate (300 nM final) to column 1; Neutral control DMSO to columns 2-4 3; Compound; 23 nL of compounds in dose response concentration (29 uM to 0.5 nM final) 4; Reagent; 5 uL malaria infected red blood cells (2.5% hematocrit final, 0.3% parasitemia 5; Time; 72 hours at 37C (5% O2, 5% CO2, 90% N2; 95% Rh) 6; Reagent; 2 uL lysis buffer/SYBRGreen-1, 25 sec shake immediately following dispense 7; Time; ~16 hours at 37C (5% O2, 5% CO2, 90% N2; 95% Rh) 8; Detector; EnVision (PerkinElmer) bottom read at 485/14nm excitation and 535/25 nm emission NOTES (numbers refer to sequence above): 1; Complete Malaria Growth Media: 1X RPMI-1640 w/L-glutamine, 5.5g/L Albumax II, 367 uM Hypoxanthine, 25 mM HEPES, 0.25% Sodium Bicarbonate, 35 uM Gentamicin sulfate 2; Controls were added using the Kalypsis Pintool (Wako USA) equipped with 1536 pinhead 3; Compounds were added in a 7-point, titration with a high final concentration of 29 uM by Pintool from seven inter-plate titrations of library plates and two DMSO control plates at the beginning and end (see Yasgar et al., 2008). 4; Red blood cells infected with Plasmodium falciparum Dd2 parasites were used. 6; Lysis buffer: 20 mM Tris-HCl, 10 mM EDTA, 0.16% Saponin, 1.6% Triton-X, 10X SYBR Green. REFERENCE: Inglese J, Shamu CE, Guy RK. 2007. Reporting data from high-throughput screening of small-molecule libraries. Nat Chem Biol. doi:10.1038/nchembio0807-438 Yasgar A, Shinn P, Jadhav A, Auld D, Michael S, Zheng W, Austin CP, Inglese J, Simeonov A. 2008. Compound Management for Quantitative High-Throughput Screening. J Lab Autom 13:79-89. doi:10.1016/j.jala.2007.12.004
Consider `O=C(c1ccsc1)N1CCCCCC1c1nc(-c2cccnc2)no1` (stereo not drawn), for which the “activity change, negative = inhibition” value was 9.04% (inactive).

With `COc1cccc([S+](=O)([O-])N2CCC3(CC2)C(=NC2CCCCC2)NC(=O)N3c2cc(F)cc(F)c2)c1`, the “activity change, negative = inhibition” value was -28.1% (inactive).

`Cc1ccc(NC(=O)Cn2c(-c3ccccc3)nc(C)c(CCO)c2=O)cc1Cl`: the Potency was 10.6 µM (active).

Turning to `Cc1ccc(C(=O)Nc2ccc(OCc3cc(=O)n4c(C)csc4n3)cc2)cc1`, the “activity change, negative = inhibition” value was -7.09% (inactive).

As to `COc1cccc(-c2nc(-c3c(C)noc3C)cc3c2cc(C)n3CCN(C)C)c1`, the Potency is 17.2 µM (active).

For `O=C(C1CC1)N(Cc1nc2ccccc2c(=O)[nH]1)Cc1cccs1`, the “activity change, negative = inhibition” value was 20.1% (inactive).

For `CCC(=NC(CC)CO)C1=C(O)CC(C)(C)CC1=O` (stereo not drawn), the “activity change, negative = inhibition” value was 66.5% (inactive).

Regarding `COCCCNC(=O)C(NC(=O)c1ccc(OC)cc1)C1CCN(C(=O)c2cccc(OC)c2)CC1` (stereo not drawn), the “activity change, negative = inhibition” value is 0.813% (inactive).

Take `CCn1cc(C(=O)N2CCN(c3cccc(C)c3)C(C)C2)c(=O)c2cc(S(=O)(=O)N3CCOCC3)ccc21` (stereo not drawn): the “activity change, negative = inhibition” value is 7.89% (inactive).

For `COC[C@@H]1CN(C(=O)c2cc3ccccc3[nH]2)C[C@H]1c1ccncc1`, the “activity change, negative = inhibition” value was -20.6% (inactive).

As to `CC(=O)Nc1cc(-c2ccccc2)ccc1O`, the Potency was 4.73 µM (active).

As to `COc1cccc(-c2noc(CCCc3nc(-c4cccnn4)no3)n2)c1`, the “activity change, negative = inhibition” value was 48.1% (inactive).

With `CCN(CC)CCNC(=O)C1CCCN(S(=O)(=O)c2ccccc2)CCC(=O)NCC1` (stereo not drawn), the “activity change, negative = inhibition” value is 5.63% (inactive).

`CC(Sc1nc2sccc2c(=O)n1-c1ccccc1)C(N)=O` (stereo not drawn): the “activity change, negative = inhibition” value is 11.5% (inactive).

Regarding `COc1ccccc1CC(=O)N1CCC(n2cc(-c3nc(C)no3)nn2)CC1`, the “activity change, negative = inhibition” value is 1.69% (inactive).

In the case of `CC1(CNc2ccccc2)COc2ccc(C(=O)NCc3cccs3)cc2N1` (stereo not drawn), the “activity change, negative = inhibition” value was 0% [at 43.1 µM] (inactive).

In the case of `COc1ccccc1-n1c(SCC(=O)NC(C)(C)C)nc(O)cc1=O`, the “activity change, negative = inhibition” value was 12.2% (inactive).

Take `Cc1cc(C(=O)Nc2cnn(Cc3ccc(Cl)cc3Cl)c2)no1`: the Potency was 9.44 µM (active).

Take `COc1cc2c(cc1OC)C(COc1ccc3c(C)cc(=O)oc3c1)N(C(=O)c1ccccc1C)CC2` (stereo not drawn): the Potency is 15 µM (active).

With `COCC(=O)N[C@H]1C[C@@H](CO)N(Cc2cn[nH]c2-c2ccccc2)C1`, the “activity change, negative = inhibition” value is 9.64% (inactive).

On to `O=C1NCCCCCCN(C(=O)C2CCCC2)[C@H]2CCCC[C@@H]12`, for which the “activity change, negative = inhibition” value was 11.8% (inactive).

In the case of `Cc1cccnc1CNC[C@H]1O[C@@H]2C[C@@H](CC(=O)N3CCOCC3)O[C@@H]2[C@@H]1O`, the “activity change, negative = inhibition” value was 0% [at 43.1 µM] (inactive).

Regarding `CN(Cc1ccc(-c2ccccc2)cc1)C(=O)C1CC1`, the “activity change, negative = inhibition” value is 11.1% [at 43.1 µM] (inactive).

As for `CC1(c2ccccc2)N(Cc2cccnc2)C(=O)OC12CCN(Cc1ccccc1)CC2` (stereo not drawn), the Potency was 17.2 µM (active).

For `Nc1nonc1-n1nnc(C(=O)N/N=C/c2cccs2)c1-c1ccc2c(c1)OCO2`, the Potency is 1.68 µM (active).

In the case of `O=C(NCCc1cccnc1)c1ccc(-c2nnc3ccc(NC(=O)C4CCC4)cn23)cc1`, the Potency was 6.68 µM (active).

Take `CCOc1ccc(NC(=O)c2cnn3c2NC(c2cccc(OC)c2)=CC3c2ccccc2)cc1` (stereo not drawn): the Potency was 4.73 µM (active).

For the molecule `OC(COc1ccccc1CNCCc1ccccc1)CN1CCSCC1` (stereo not drawn), the Potency was 2.11 µM (active).

As to `COc1cc(NC(=O)Cn2c(N(C)Cc3ccccc3)nc(C)cc2=O)cc(OC)c1`, the “activity change, negative = inhibition” value was -19.9% (inactive).

`Cc1ccc(C(=O)N2CCCC(n3cc(-c4nc(-c5ccccc5)no4)nn3)C2)cc1` (stereo not drawn): the “activity change, negative = inhibition” value was 0.926% (inactive).

On to `Cc1ccc(C)c(OCC(=O)Nc2cc(C(=O)O)cc(C(=O)O)c2)c1`, for which the “activity change, negative = inhibition” value is -0.159% (inactive).

In the case of `CC(=O)N1Cc2ccccc2CC2(CCN(Cc3ccccn3)CC2)C1`, the “activity change, negative = inhibition” value is 17.5% (inactive).

For `CCNC(=S)N/N=C/c1sc(N2CCCCC2)nc1-c1cccs1`, the Potency is 0.668 µM (active).

For `O=C(Nc1ccncc1)Nc1ccc(Cl)cc1`, the Potency is 10.6 µM (active).

On to `COc1ccc(-c2c3c(nc4sc(C(=O)Nc5ccc(Cl)cc5)c(N)c24)CC(C)(C)CC3=O)cc1`, for which the Potency was 0.376 µM (active).

On to `COCCNC(=O)C1COC2(CCN(C(=O)c3ccc(Cl)cc3)CC2)N1C(=O)c1ccccc1C` (stereo not drawn), for which the “activity change, negative = inhibition” value is -12.4% (inactive).

On to `COc1cc(C(=O)Nc2ccc3nc(N4CCN(C)CC4)cc(C)c3c2)cc(OC)c1OC`, for which the Potency is 3.35 µM (active).

For the molecule `CCc1noc(-c2ccn3c(CNC(=O)Cc4cccc(F)c4)nnc3c2)n1`, the “activity change, negative = inhibition” value is -18.4% (inactive).

`CC1(c2ccccc2)O[C@@H]2C[C@H]3[C@@H]4CCC5=CC(=O)C=C[C@]5(C)[C@@]4(F)[C@@H](O)C[C@]3(C)[C@]2(C(=O)CO)O1` (stereo partly drawn): the Potency was 4.73 µM (active).

With `CCCc1cc(=O)oc2cc(C)cc(OC(C)C(=O)NCC(O)c3ccccc3)c12` (stereo not drawn), the Potency was 0.842 µM (active).

For the molecule `COc1ccccc1NS(=O)(=O)c1cc(NC(=O)c2cccc(S(=O)(=O)N(C)C)c2)ccc1N1CCOCC1`, the Potency is 7.5 µM (active).

In the case of `COc1ccc(Nc2ccccc2NC(=O)c2ccccc2Br)cc1`, the Potency was 5.96 µM (active).

`CCOC(=O)N1CCc2c(sc3c2c(=O)n(-c2ccccc2C(F)(F)F)c(=O)n3Cc2ccccc2C)C1`: the Potency was 13.3 µM (active).

With `CCN1CCN(C(=O)c2ccc3c(c2)N(Cc2ccc(Cl)cc2)C(=O)c2ccccc2S3=O)CC1` (stereo not drawn), the Potency is 0.668 µM (active).

For `CCCNC(=O)c1ccc(N2CCC3(CC2)CC(c2cccc(Br)c2)=NO3)c(NC(=O)c2ccco2)c1`, the Potency is 2.99 µM (active).

Regarding `COc1ncc(-c2cc3c(nc2OC)nc(CC2CC2)n3C)cn1`, the “activity change, negative = inhibition” value is -9.43% [at 43.1 µM] (inactive).

In the case of `COc1cc2c(cc1OC)CN(C(=O)c1cccs1)CC2`, the “activity change, negative = inhibition” value is -20.1% (inactive).

As for `O=C(c1ccccc1F)N1CCCC2(C1)NC(=O)N(Cc1cccc(Cl)c1)C2=O` (stereo not drawn), the “activity change, negative = inhibition” value is -0.29% (inactive).
